# Data published in the supplement of paper PMC4022240.
# ± gives the standard deviation.
# T1: HaloTag-ATRX ADD domain (163-292)
# T1 chain: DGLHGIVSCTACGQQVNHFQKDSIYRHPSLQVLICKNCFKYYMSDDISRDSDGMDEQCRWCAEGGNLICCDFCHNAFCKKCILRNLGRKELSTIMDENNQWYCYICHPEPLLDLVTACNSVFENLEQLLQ
# What was measured:
# Test in all cases: peptide microarray binding signal (635 nm), min-max normalized on array (fraction of array maximum); higher = stronger binding
# [1] = biological target: T1, HaloTag-ATRX ADD domain (163-292)
# Procedure: (§1)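 Histone 13-mer peptides were synthesized as cellulose conjugates with a C-terminal 20-atom PEG linker and printed in triplicate on nitrocellulose. The sequence given is the unmodified backbone; PTMs (Kme1/2/3, Kac, Sph/Tph, Rme/Rme2a/Rme2s, Rcit) are listed in the label and the 'peptide modifications' condition. Slides were probed at 4 °C for 1 h with biotin-labelled (HQ)5-HaloTag reader fusions (ATRX-ADD, ING2-PHD) then streptavidin-Alexa647, or with rabbit histone antibodies then anti-rabbit Alexa647. The mean 635 nm signal of the triplicate spots was scaled 0-1 between the lowest and highest values on each array.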
# [2] = biological target: HaloTag-ING2 PHD (mouse Ing2 200-280)
# Procedure: as §1
# [3] = biological target: anti-H3K4me3 antibody ab8580
# Procedure: as §1
# [4] = biological target: anti-H3K9me3 antibody ab8898
# Procedure: as §1
# [5] = peptide region: H3 1-13, peptide modifications: H3K4me1 H3K9me1, binder concentration: 1:2,000 dilution
# [6] = peptide region: H3 1-13, peptide modifications: H3K4me1 H3K9me1, binder concentration: 1:10,000 dilution
# [7] = peptide region: H3 1-13, peptide modifications: H3K4me1 H3K9ac, binder concentration: 1:2,000 dilution
# [8] = peptide region: H3 1-13, peptide modifications: H3K4me1 H3K9ac, binder concentration: 1:10,000 dilution
# [9] = peptide region: H2B 17-29, peptide modifications: H2BK27ac H2BK28ac, binder concentration: 1:2,000 dilution
# [10] = peptide region: H2B 17-29, peptide modifications: H2BK27ac H2BK28ac, binder concentration: 1:10,000 dilution
# [11] = peptide region: H2B 17-29, peptide modifications: H2BK27ac, binder concentration: 1:2,000 dilution
# [12] = peptide region: H2B 17-29, peptide modifications: H2BK27ac, binder concentration: 1:10,000 dilution
# [13] = peptide region: H3 1-13, peptide modifications: H3K4ac H3K9ac, binder concentration: 1:2,000 dilution
# [14] = peptide region: H3 1-13, peptide modifications: H3K4ac H3K9ac, binder concentration: 1:10,000 dilution
# [15] = peptide region: H3 1-13, peptide modifications: H3K4ac H3K9me2, binder concentration: 1:2,000 dilution
# [16] = peptide region: H3 1-13, peptide modifications: H3K4ac H3K9me2, binder concentration: 1:10,000 dilution
# [17] = peptide region: H2B 17-29, peptide modifications: H2BK24ac H2BK28ac, binder concentration: 1:2,000 dilution
# [18] = peptide region: H2B 17-29, peptide modifications: H2BK24ac H2BK28ac, binder concentration: 1:10,000 dilution
# [19] = peptide region: H3 1-13, peptide modifications: H3K4ac, binder concentration: 1:2,000 dilution
# [20] = peptide region: H3 1-13, peptide modifications: H3K4ac, binder concentration: 1:10,000 dilution
# [21] = peptide region: H2B 17-29, peptide modifications: H2BK24ac H2BK27ac H2BK28ac, binder concentration: 1:2,000 dilution
# [22] = peptide region: H2B 17-29, peptide modifications: H2BK24ac H2BK27ac H2BK28ac, binder concentration: 1:10,000 dilution
# [23] = peptide region: H3 1-13, peptide modifications: H3K4me1, binder concentration: 1:2,000 dilution
# [24] = peptide region: H3 1-13, peptide modifications: H3K4me1, binder concentration: 1:10,000 dilution
binder,measurement,setting,value
ARTKQTARKSTGG [H3 1-13 A R T Kme Q T A R Kme S T G G],peptide microarray binding signal,"[1]; peptide region: H3 1-13, peptide modifications: H3K4me1 H3K9me1, binder concentration: 50 nM",0.00743 ± 0.00015
same,peptide microarray binding signal,"[1]; peptide region: H3 1-13, peptide modifications: H3K4me1 H3K9me1, binder concentration: 500 nM",0.0134 ± 0.00046
same,peptide microarray binding signal,"[2]; peptide region: H3 1-13, peptide modifications: H3K4me1 H3K9me1, binder concentration: 10 nM",0.105 ± 0.023
same,peptide microarray binding signal,"[2]; peptide region: H3 1-13, peptide modifications: H3K4me1 H3K9me1, binder concentration: 100 nM",0.145 ± 0.024
same,peptide microarray binding signal,[3]; [5],0.0452 ± 0.0073
same,peptide microarray binding signal,[3]; [6],0.0277 ± 0.0056
same,peptide microarray binding signal,[4]; [5],0.00387 ± 0.00011
same,peptide microarray binding signal,[4]; [6],0.00248 ± 0.00012
ARTKQTARKSTGG [H3 1-13 A R T Kme Q T A R Kac S T G G],peptide microarray binding signal,"[1]; peptide region: H3 1-13, peptide modifications: H3K4me1 H3K9ac, binder concentration: 50 nM",0.0172 ± 0.00082
same,peptide microarray binding signal,"[1]; peptide region: H3 1-13, peptide modifications: H3K4me1 H3K9ac, binder concentration: 500 nM",0.0329 ± 0.0029
same,peptide microarray binding signal,"[2]; peptide region: H3 1-13, peptide modifications: H3K4me1 H3K9ac, binder concentration: 10 nM",0.758 ± 0.07
same,peptide microarray binding signal,"[2]; peptide region: H3 1-13, peptide modifications: H3K4me1 H3K9ac, binder concentration: 100 nM",0.727 ± 0.11
same,peptide microarray binding signal,[3]; [7],0.27 ± 0.033
same,peptide microarray binding signal,[3]; [8],0.157 ± 0.018
same,peptide microarray binding signal,[4]; [7],0.00678 ± 0.00086
same,peptide microarray binding signal,[4]; [8],0.00634 ± 0.00026
AVTKAQKKDGKKR [H2B 17-29 A V T K A Q K K D G Kac Kac R],peptide microarray binding signal,"[1]; peptide region: H2B 17-29, peptide modifications: H2BK27ac H2BK28ac, binder concentration: 50 nM",0.0047 ± 0.00043
same,peptide microarray binding signal,"[1]; peptide region: H2B 17-29, peptide modifications: H2BK27ac H2BK28ac, binder concentration: 500 nM",0.00386 ± 0.00024
same,peptide microarray binding signal,"[2]; peptide region: H2B 17-29, peptide modifications: H2BK27ac H2BK28ac, binder concentration: 10 nM",0.00418 ± 6.5e-05
same,peptide microarray binding signal,"[2]; peptide region: H2B 17-29, peptide modifications: H2BK27ac H2BK28ac, binder concentration: 100 nM",0.00276 ± 0.00023
same,peptide microarray binding signal,[3]; [9],0.00017 ± 5.6e-06
same,peptide microarray binding signal,[3]; [10],0.00114 ± 1.2e-05
same,peptide microarray binding signal,[4]; [9],0.000544 ± 3e-05
same,peptide microarray binding signal,[4]; [10],0.0011 ± 4e-05
AVTKAQKKDGKKR [H2B 17-29 A V T K A Q K K D G Kac K R],peptide microarray binding signal,"[1]; peptide region: H2B 17-29, peptide modifications: H2BK27ac, binder concentration: 50 nM",0.00248 ± 9e-05
same,peptide microarray binding signal,"[1]; peptide region: H2B 17-29, peptide modifications: H2BK27ac, binder concentration: 500 nM",0.00624 ± 0.00045
same,peptide microarray binding signal,"[2]; peptide region: H2B 17-29, peptide modifications: H2BK27ac, binder concentration: 10 nM",0.00185 ± 3.3e-05
same,peptide microarray binding signal,"[2]; peptide region: H2B 17-29, peptide modifications: H2BK27ac, binder concentration: 100 nM",0.00149 ± 4.1e-05
same,peptide microarray binding signal,[3]; [11],0.00126 ± 4.4e-05
same,peptide microarray binding signal,[3]; [12],0.000913 ± 1.6e-05
same,peptide microarray binding signal,[4]; [11],0.000302 ± 3.1e-06
same,peptide microarray binding signal,[4]; [12],0.000404 ± 4.4e-06
ARTKQTARKSTGG [H3 1-13 A R T Kac Q T A R Kac S T G G],peptide microarray binding signal,"[1]; peptide region: H3 1-13, peptide modifications: H3K4ac H3K9ac, binder concentration: 50 nM",0.0941 ± 0.064
same,peptide microarray binding signal,"[1]; peptide region: H3 1-13, peptide modifications: H3K4ac H3K9ac, binder concentration: 500 nM",0.0794 ± 0.02
same,peptide microarray binding signal,"[2]; peptide region: H3 1-13, peptide modifications: H3K4ac H3K9ac, binder concentration: 10 nM",0.0863 ± 0.014
same,peptide microarray binding signal,"[2]; peptide region: H3 1-13, peptide modifications: H3K4ac H3K9ac, binder concentration: 100 nM",0.099 ± 0.0066
same,peptide microarray binding signal,[3]; [13],0.047 ± 0.0095
same,peptide microarray binding signal,[3]; [14],0.139 ± 0.057
same,peptide microarray binding signal,[4]; [13],0.102 ± 0.0083
same,peptide microarray binding signal,[4]; [14],0.123 ± 0.018
ARTKQTARKSTGG [H3 1-13 A R T Kac Q T A R Kme2 S T G G],peptide microarray binding signal,"[1]; peptide region: H3 1-13, peptide modifications: H3K4ac H3K9me2, binder concentration: 50 nM",0.00875 ± 0.0011
same,peptide microarray binding signal,"[1]; peptide region: H3 1-13, peptide modifications: H3K4ac H3K9me2, binder concentration: 500 nM",0.0157 ± 0.0031
same,peptide microarray binding signal,"[2]; peptide region: H3 1-13, peptide modifications: H3K4ac H3K9me2, binder concentration: 10 nM",0.0771 ± 0.0077
same,peptide microarray binding signal,"[2]; peptide region: H3 1-13, peptide modifications: H3K4ac H3K9me2, binder concentration: 100 nM",0.0944 ± 0.0071
same,peptide microarray binding signal,[3]; [15],0.00689 ± 0.0014
same,peptide microarray binding signal,[3]; [16],0.00702 ± 0.001
same,peptide microarray binding signal,[4]; [15],0.00331 ± 0.0003
same,peptide microarray binding signal,[4]; [16],0.00455 ± 0.00089
AVTKAQKKDGKKR [H2B 17-29 A V T K A Q K Kac D G K Kac R],peptide microarray binding signal,"[1]; peptide region: H2B 17-29, peptide modifications: H2BK24ac H2BK28ac, binder concentration: 50 nM",0.00524 ± 0.00097
same,peptide microarray binding signal,"[1]; peptide region: H2B 17-29, peptide modifications: H2BK24ac H2BK28ac, binder concentration: 500 nM",0.00786 ± 0.0018
same,peptide microarray binding signal,"[2]; peptide region: H2B 17-29, peptide modifications: H2BK24ac H2BK28ac, binder concentration: 10 nM",0.00412 ± 0.00017
same,peptide microarray binding signal,"[2]; peptide region: H2B 17-29, peptide modifications: H2BK24ac H2BK28ac, binder concentration: 100 nM",0.00432 ± 0.00035
same,peptide microarray binding signal,[3]; [17],0.00034 ± 3.1e-05
same,peptide microarray binding signal,[3]; [18],0.00131 ± 5.7e-05
same,peptide microarray binding signal,[4]; [17],0.000695 ± 4.4e-05
same,peptide microarray binding signal,[4]; [18],0.000519 ± 5.6e-06
ARTKQTARKSTGG [H3 1-13 A R T Kac Q T A R K S T G G],peptide microarray binding signal,"[1]; peptide region: H3 1-13, peptide modifications: H3K4ac, binder concentration: 50 nM",0.0102 ± 0.00024
same,peptide microarray binding signal,"[1]; peptide region: H3 1-13, peptide modifications: H3K4ac, binder concentration: 500 nM",0.0281 ± 0.0023
same,peptide microarray binding signal,"[2]; peptide region: H3 1-13, peptide modifications: H3K4ac, binder concentration: 10 nM",0.214 ± 0.045
same,peptide microarray binding signal,"[2]; peptide region: H3 1-13, peptide modifications: H3K4ac, binder concentration: 100 nM",0.0856 ± 0.085
same,peptide microarray binding signal,[3]; [19],0.00445 ± 0.0025
same,peptide microarray binding signal,[3]; [20],0.00188 ± 0.00011
same,peptide microarray binding signal,[4]; [19],0.00439 ± 0.00098
same,peptide microarray binding signal,[4]; [20],0.0019 ± 0.00014
AVTKAQKKDGKKR [H2B 17-29 A V T K A Q K Kac D G Kac Kac R],peptide microarray binding signal,"[1]; peptide region: H2B 17-29, peptide modifications: H2BK24ac H2BK27ac H2BK28ac, binder concentration: 50 nM",0.00295 ± 3.3e-05
same,peptide microarray binding signal,"[1]; peptide region: H2B 17-29, peptide modifications: H2BK24ac H2BK27ac H2BK28ac, binder concentration: 500 nM",0.00638 ± 0.0005
same,peptide microarray binding signal,"[2]; peptide region: H2B 17-29, peptide modifications: H2BK24ac H2BK27ac H2BK28ac, binder concentration: 10 nM",0.0037 ± 7.9e-05
same,peptide microarray binding signal,"[2]; peptide region: H2B 17-29, peptide modifications: H2BK24ac H2BK27ac H2BK28ac, binder concentration: 100 nM",0.00716 ± 0.00073
same,peptide microarray binding signal,[3]; [21],0.000944 ± 5.4e-05
same,peptide microarray binding signal,[3]; [22],0.00108
same,peptide microarray binding signal,[4]; [21],0.000634 ± 9.9e-06
same,peptide microarray binding signal,[4]; [22],0.00098 ± 3e-05
ARTKQTARKSTGG [H3 1-13 A R T Kme Q T A R K S T G G],peptide microarray binding signal,"[1]; peptide region: H3 1-13, peptide modifications: H3K4me1, binder concentration: 50 nM",0.00755 ± 0.00014
same,peptide microarray binding signal,"[1]; peptide region: H3 1-13, peptide modifications: H3K4me1, binder concentration: 500 nM",0.0155 ± 0.00093
same,peptide microarray binding signal,"[2]; peptide region: H3 1-13, peptide modifications: H3K4me1, binder concentration: 10 nM",0.0269 ± 0.0015
same,peptide microarray binding signal,"[2]; peptide region: H3 1-13, peptide modifications: H3K4me1, binder concentration: 100 nM",0.112 ± 0.035
same,peptide microarray binding signal,[3]; [23],0.0156 ± 0.0047
same,peptide microarray binding signal,[3]; [24],0.0142 ± 0.0025
same,peptide microarray binding signal,[4]; [23],0.00231 ± 0.00034
same,peptide microarray binding signal,[4]; [24],0.00173 ± 1.7e-05
